# ChEMBL document CHEMBL3433997, “St. Jude Leishmania screening dataset” (2016)
# Molecular target: Glucose transporter (Leishmania mexicana) (UniProt O61059)
# Experiment: ST_JUDE_LEISH: Cytotoxicity at 2uM final concentration against transgenic Leishmania Mexicana promastigotes LmGT2 that are glucose transport deficient and complemented with the L. Mexicana glucose transporter 2. Activity is measured by DNA content using SYBR green in vitro
# Type: functional
row,SMILES,inhibition [%]
1,Cc1cnc(NCC2CCCCC2)nc1N[C@@H](CC(C)C)C(=O)Nc1ccccc1,0.65
2,CCC(C)NC(=O)Nc1ccc(-c2cccc(-c3nc4cc(C(F)(F)F)ccc4[nH]3)c2)cc1 (centres undefined),4.56
3,COc1ccc(-c2ccc(NC(=O)c3cccc(F)c3)cc2)cc1CNC(C)C,-2.2
4,NS(=O)(=O)c1ccc(CNC(=O)c2cnc3c(O)cccc3c2Nc2cccc(NC(=O)c3ccc(Cl)c(Cl)c3)c2)cc1,5.34
5,Cc1[nH]c(/C=C2\C(=O)Nc3ccc(S(=O)(=O)Cc4c(Cl)cccc4Cl)cc32)c(C)c1C(=O)N1CCC[C@@H]1CN1CCCC1,2.26
6,O=C(NCc1ccccc1)c1nn(CCCN2CCC(N3CCCC3)CC2)cc1-c1ccc(Cl)c(Cl)c1,0.9
7,Cn1nc(-c2ccc(NC(=O)Nc3cc(C(F)(F)F)cc(C(F)(F)F)c3)c(F)c2)c2cnc(NCCN3CCOCC3)nc21,3.49
8,CCOC(=O)[C@H](Cc1cc([N+](=O)[O-])c(Oc2ccc(OC)c(Cc3ccc(OC)c(C(C)C)c3)c2)c([N+](=O)[O-])c1)NC(=O)C(F)(F)F,12.6
9,Cc1cccc2nc(-c3cccc(-c4cccc(CNCCNC(=O)c5ccnn5C)c4)c3)[nH]c12,-2.41
10,CC1(C)CCCN(c2ncc(-c3cccc(CNCc4ccccc4O)c3)cn2)C1,3.18
11,COc1cc(C(=O)NC2CCN(Cc3ccccc3)CC2)ccc1-c1nc2cc(Cl)c(Cl)cc2[nH]1,0.13
12,Oc1ccc2[nH]cc(C3CCN(CCCNCc4ccc(-c5ccccc5)cc4)CC3)c2c1,2.61
13,CCc1c(CCNCCCCCCNC(C)(C)Cc2ccc3c(c2CC)OCO3)ccc(OC)c1OC,6.49
14,COc1ccc(-c2cc(C(=O)N[C@@H](CC3CCCCC3)C(=O)NCCN3CCCC3)ccc2O)cc1,1.32
15,COc1ccc2c(c1)c(C1CCN(CCCCNC(=O)c3ccc(-c4ccc(C(F)(F)F)cc4)cc3)CC1)cn2C(C)C,0.76
16,CC1CC1C(=O)NC1CCN(CC2(c3ccccc3)CCCCC2)CC1 (centres undefined),-0.67
17,CC(C)[C@H](NC(=O)c1c(F)cccc1F)C(=O)Nc1ccc(Cc2nc3ccccc3s2)cc1,4.17
18,COc1cccc(Nc2nc(C)cc(NCc3ccc(-c4c(C)noc4C)cc3)n2)c1,3.73
19,Cc1cc(N2CCCC2)nc(Nc2ccc(NC(=O)C(C)(C)C)cc2)n1,-0.65
20,COc1cccc(C(=O)N2CCOC(CCN3CCC(c4ccccc4)CC3)(c3ccc(Cl)c(Cl)c3)C2)c1 (centres undefined),-0.26
21,COc1ccc(CNC2CCN(C)CC2)cc1-c1ccc(S(=O)(=O)NC2CCC2)cc1,2.91
22,COc1cc2ncnc(Nc3ccc(OCc4ccccc4)c(I)c3)c2cc1OC,1.33
23,CCN1CCN(CCNc2c3ccccc3nc3ccccc23)CC1,79
24,CN1CCN(Cc2nc(-c3ccc4c(Nc5ccc(F)c(O)c5)ccnc4c3)cs2)CC1,0.94
